Source: PubChem BioAssay (Sanford-Burnham Center for Chemical Genomics)
PLAP act: activates human placental alkaline phosphatase. P05187. purified PLAP enzyme, luminescent substrate read-out; stronger effect = higher value. activation fold at 20 µM. actives 1.2% (n = 96,000). AID 696; in the data active = activation fold above about 2
CYP2C9 inhib: blocks human cytochrome P450 2C9; inhibition, % at 5 µM; actives 20% (n = 96,000); AID 777; CYP2C9 Supersomes, luciferin-H conversion, luminescence; P11712;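 active = blocking of liver enzyme CYP2C9 beyond about 50% at 5 µM, limit read from the data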
CYP2C19 act: cytochrome P450 2C19 (human) activation; activation factor at 5 µM; P33261; recombinant CYP2C19, luciferin-H EGE luminescence; stronger effect = higher value; 0 = fully inhibited enzyme, 1 = untreated enzyme; 96,000 tested, under 10 active;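 active = activation factor of at least 2 at 5 µM in the primary screen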
Target sequence (P33261 whole entry, looked up): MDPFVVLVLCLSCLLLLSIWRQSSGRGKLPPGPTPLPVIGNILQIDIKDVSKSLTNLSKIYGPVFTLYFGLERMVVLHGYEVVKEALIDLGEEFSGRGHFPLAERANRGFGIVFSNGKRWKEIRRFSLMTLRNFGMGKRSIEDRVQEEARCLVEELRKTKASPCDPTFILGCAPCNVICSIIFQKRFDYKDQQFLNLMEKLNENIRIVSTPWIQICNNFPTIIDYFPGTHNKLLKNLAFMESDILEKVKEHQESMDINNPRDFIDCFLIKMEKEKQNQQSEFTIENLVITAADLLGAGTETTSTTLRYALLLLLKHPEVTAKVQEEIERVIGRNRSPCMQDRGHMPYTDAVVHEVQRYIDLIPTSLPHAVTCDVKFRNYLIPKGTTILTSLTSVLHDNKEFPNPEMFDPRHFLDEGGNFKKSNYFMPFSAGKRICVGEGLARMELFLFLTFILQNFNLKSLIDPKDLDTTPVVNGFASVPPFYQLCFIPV
CYP2C19 inh: blocks human cytochrome P450 2C19 | CYP2C19 Supersomes, luciferin-H EGE luminescence, 30 min | inhibition, % at 5 µM | actives 21% (n = 96,000) | AID 778;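 active = CYP2C19 inhibition above a set limit at 5 µM in the primary screen, cut at about 50% in these data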
CYP2C9 activ: increases human cytochrome P450 2C9 activity; recombinant CYP2C9, luciferin-H conversion, luminescence; stronger effect = higher value; factor 1 = untreated enzyme, 0 = blocked; activation factor at 5 µM; actives 1.4% (n = 96,000); AID 1024;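 active = activation factor of 2 or more for CYP2C9 at a 5 µM dose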
Large screens that a line does not name were inactive. Rows were chosen to be rich in hits. Some 31% of all compounds tested hit in one or more screens of this group.

CCc1ccc(NSc2ccccc2[N+](=O)[O-])cc1	CYP2C19 inh 65
CCOc1ccc(OCC)c(NC(=O)C2CCCN2S(=O)(=O)c2cccc3cccnc23)c1 (centres undefined)	none
Cc1nn(Cc2c(Cl)cccc2Cl)c(Cl)c1/C=C/C(=O)OCC(=O)NCC(F)(F)F	none
CCCC1=C(C(=O)OCC)C(c2c(C)nn(-c3ccccc3)c2Cl)C(C#N)=C(N)O1 (centres undefined)	CYP2C9 inhib 55, CYP2C19 inh 50
COc1cccc(-n2nnc3c(=O)n(CC(=O)N4CCCc5ccccc54)cnc32)c1	none
COC(=O)c1cc(NC(=O)Cn2c(=O)cnc3ccccc32)cc(C(=O)OC)c1	CYP2C9 inhib 89
CCc1nc(SCc2nc3ccccc3[nH]2)c2oc3ccccc3c2n1	CYP2C9 inhib 98.4, CYP2C19 inh 99.9
C=CCn1c(SCC(=O)Nc2ccccc2)nc2scc(-c3cccs3)c2c1=O	CYP2C9 inhib 100, CYP2C19 inh 83
CCOC(=O)c1cc(NC(=O)c2ccc(OC)cc2)c(=O)oc1-c1ccccc1	none
COc1ccc(C=NCC2COc3ccccc3O2)cc1OC (centres undefined)	none
c1ccc(-c2ccc(C3=Nn4c(Cn5nnc6ccccc65)nnc4SC3)cc2)cc1	none
CCOC(=O)N1CCN(S(=O)(=O)c2cccc3cccnc23)CC1	CYP2C19 inh 91, CYP2C9 activ 3.3
O=C(c1cccc(C(=O)N2CCN(Cc3ccccc3)CC2)c1)N1CCN(Cc2ccccc2)CC1	CYP2C9 inhib 82, CYP2C19 inh 97
CCSCCOC(=O)C1=C(C)NC(=O)NC1c1cc(OC)ccc1OC (centres undefined)	none
Cn1c(-c2ccc(C=O)s2)nc2ccccc21	none
COc1cc(NC(=O)C2CCC(CNc3c(N4CCC(C)CC4)c(=O)c3=O)CC2)cc(OC)c1 (centres undefined)	CYP2C9 inhib 51.2
CCOC(=O)c1ccc2cccc(C)n2c1=O	CYP2C9 inhib 74.4, CYP2C19 inh 87.5
COc1ccc(C2CC(C(F)(F)F)n3nc(C(=O)NCc4cn(C)nc4C)c(Cl)c3N2)cc1 (centres undefined)	none
Cc1oncc1C(=O)NC(C)C	none
CCCn1c(=O)c(C(=O)Nc2c(C)n(C)n(-c3ccccc3)c2=O)c(O)c2ccccc21	none
CCn1nc(C(=O)OCc2c(C)noc2C)c2ccccc2c1=O	CYP2C9 inhib 76
O=C(CC(C(=O)N1CCc2ccccc21)n1ccnc1)NCC1CCCO1 (centres undefined)	CYP2C9 inhib 65
O=C(CSc1nnc(-c2ccco2)n1Cc1ccco1)NCc1cccs1	CYP2C9 inhib 57, CYP2C19 inh 51
CCOc1ccc(N/C(C)=C/C(=O)c2ccc(C)o2)cc1	CYP2C19 inh 52
CN(C(=O)c1ccc(Cl)c(S(=O)(=O)N2CCOCC2)c1)c1ccccc1C(=O)O	none
CCOc1ccc(C(=O)NCCn2cc(SCC(=O)Nc3cc(C)on3)c3ccccc32)cc1	CYP2C9 inhib 57
CCCCn1c(=O)[nH]c(=O)c2c1nc(COC(=O)c1c(C)noc1C)n2CCC	CYP2C9 inhib 96.9, CYP2C19 inh 68.1
CC1(C)C(=O)Nc2ccccc2N1C(=O)COc1ncnc2c(Cl)cc(Cl)cc12	CYP2C19 inh 77.3
O=C(CSc1nnc2scc(-c3ccccc3)n12)N1CCCc2ccccc21	CYP2C19 inh 60.9
COc1ccccc1NC(=O)c1ccc(-n2cccn2)nc1	CYP2C9 activ 2
Cn1c(OCc2cccnc2)nc2c1c(=O)n(Cc1ccc(Br)cc1)c(=O)n2C	CYP2C9 inhib 68, CYP2C19 inh 68
c1c2c(cc3sc(N4CCOCC4)nc13)OCCO2	CYP2C19 inh 87.3
CCN(CC)C(=O)C1CCCN(Cc2ccccc2C(F)(F)F)C1 (centres undefined)	CYP2C19 inh 58
CC(C)(C)n1ncc2c(=O)n(CC(=O)NCc3ccccc3Cl)cnc21	none
O=C(CCCNS(=O)(=O)c1cccc2nsnc12)NCc1ccc(F)cc1	none
CCOC(=O)C(C)Sc1nc2c(c(=O)[nH]c(=O)n2C)n1CCc1ccccc1 (centres undefined)	CYP2C9 inhib 52
CCN(CC)C(=O)CC(c1ccc(F)cc1)c1ccco1 (centres undefined)	CYP2C19 inh 62
O=C(COC(=O)c1ccccn1)c1ccc(Br)cc1	CYP2C19 inh 57
O=C(CN1C(=O)C2C3C=CC(C3)C2C1=O)N1CC(=O)N(CCc2ccccc2)C(=O)C1 (centres undefined)	none
Cc1ccc(-n2c(SCC3CCCCO3)nnc2-c2ccco2)cc1 (centres undefined)	CYP2C9 inhib 57.8
CCCSc1nnc(N2C(=O)CC(c3ccsc3)C3=C2CCCC3=O)s1 (centres undefined)	none
CCCn1c(SCC(N)=O)nnc1-c1ccco1	none
COc1cccc(C2=NOC(C(=O)NCc3cccs3)C2)c1 (centres undefined)	CYP2C9 inhib 68, CYP2C19 inh 54
COc1ccc(OCc2nn3c(-c4ccccn4)nnc3s2)cc1	none
CCCc1nc(SCC(N)=O)[nH]c(=O)c1CC	none
CS(=O)(=O)Nc1ccc(C(=O)N2CCN(c3ccccc3)CC2)cc1	none
Cc1cc(Cl)ccc1OCCCC(=O)Nc1cccnc1	CYP2C19 inh 50
CCCCCC(=O)NNC(=O)c1ccc(-c2ccccc2)cc1	none
O=C(Cn1c(C(=O)N2CCN(C3CCCC3)CC2)cc2sccc21)c1ccccc1	CYP2C19 inh 80.0
N#CCC(=O)N/N=C/c1ccc(Sc2nc3ccccc3s2)o1	CYP2C19 inh 78
COc1ccc(OC)c(C2NC(=O)NC(C)=C2C(=O)Nc2ccc(C)cc2)c1 (centres undefined)	none
O=S(=O)(NCc1csc(-c2cccnc2)n1)c1cccs1	none
CCCCn1c(NCCC)nc2c1c(=O)[nH]c(=O)n2C	none
CNC(=O)C1CC(=O)N(c2ccc(C)cc2)C1 (centres undefined)	none
Clc1ccc(OCCSc2ncccn2)c2ccccc12	none
COc1cccc(C(=O)/C=C/Nc2cc(C)ccc2O)c1	PLAP act 2.9
CC1CN(CCCCOc2ccc(C(C)C)cc2)CC(C)O1 (centres undefined)	none
C=CCSC1=C(C#N)C(c2cccc(OC)c2)CC(=O)N1 (centres undefined)	CYP2C19 inh 52
CCN(CC)CCCN1C(=O)C(O)=C(C(=O)c2ccco2)C1c1cc(OC)ccc1OC (centres undefined)	none
C(=N\c1nccs1)/Nc1nccs1	none
CCCNc1c(N)n(-c2ccccc2)c(=O)[nH]c1=O	none
COc1ccc(-c2noc(CSc3nnc(Cc4ccccc4)n3-c3ccc(Cl)cc3)n2)cc1	CYP2C9 inhib 80, CYP2C19 inh 87
O=C(Nc1ccnc(-c2cccnc2)n1)c1ccc(Cl)cc1	none
Cc1ccc(Cl)cc1N1CCN(S(=O)(=O)c2cccc(S(=O)(=O)N3CCCC3)c2)CC1	CYP2C9 inhib 86.6, CYP2C19 inh 63.5
COc1cc(/C=C2/N=C(c3ccccc3F)OC2=O)cc(Cl)c1OS(C)(=O)=O	none
CC(C)C(OC(=O)C1CCCO1)C(=O)NC1CCCC1 (centres undefined)	none
COc1cc(C=O)c(Br)cc1OCc1ccc(C)cc1	none
CCC(Oc1ccccc1)C(=O)N1CC(C)CC(C)C1 (centres undefined)	CYP2C19 inh 51
COc1ccc(C(=O)N2CCN(Cc3ccccc3C)CC2)cc1OC	none
CCCC(c1nnnn1C(C)(C)CC)N(CCCO)Cc1cc2cc(C)cc(C)c2[nH]c1=O (centres undefined)	CYP2C9 inhib 53
C=CCSc1nnc2c(n1)OC(c1c(C)[nH]n(-c3ccccc3)c1=O)Nc1ccccc1-2 (centres undefined)	CYP2C9 inhib 72
